Measurements as given in PubChem BioAssay AID1159580 (chemical genetic matrix, 2015).
The whole screen tested about 5,500 compounds, of which about 2,000 (36%) were called active. Another 18% or so got no clear call; they are omitted. No stated cut-off is given here; in the data, active means normalized growth mostly below about 0.91 (no sharp cut-off); inconclusive means no clear call, values can overlap the other calls; inactive means mostly above about 0.92. Some of the results follow.

Test: chemical genetic growth profiling, strain panel (AID 1159580);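 further: tested at 20 µM; growth read once vehicle control cultures reached saturation at 30 °C; 1 = growth at the plate median or of vehicle wells; lower values mean less growth of the strain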
Conditions: growth OD

Measured: normalized growth

c1ccc2c(c1)CCCC2C1=NCCN1 (stereo not given)
inactive: S. cerevisiae deletion strains, locus YKL009W, strain mrt4, hits give low values 0.995 | S. cerevisiae deletion strains, locus YKL068W, hits give low values 1 | S. cerevisiae deletion strains, locus YKL085W, strain MDH1 (second series), hits give low values 1.01 | S. cerevisiae deletion strains, locus YKL085W, strain MDH1, hits give low values 1.01 | S. cerevisiae deletion strains, locus YKL160W, strain elf1, hits give low values 1.03 | S. cerevisiae deletion strains, locus YKL190W, strain CNB1, hits give low values 1.01 | S. cerevisiae deletion strains, locus YKR001C, strain vps1, hits give low values 0.986 | S. cerevisiae deletion strains, locus YKR026C, strain gcn3, hits give low values 1.02 | S. cerevisiae deletion strains, locus YKR091W, strain srl3, hits give low values 1.03 | S. cerevisiae deletion strains, locus YLL001W, strain dnm1, hits give low values 1.03 | S. cerevisiae deletion strains, locus YLL026W, hits give low values 1.03 | S. cerevisiae deletion strains, locus YLL041C, strain sdh2, hits give low values 1.04 | S. cerevisiae deletion strains, locus YLR027C, strain aat2, hits give low values 1.02 | S. cerevisiae deletion strains, locus YLR039C, strain RIC1, hits give low values 1.03 | S. cerevisiae deletion strains, locus YLR058C, strain SHM2, hits give low values 1.01 | S. cerevisiae deletion strains, locus YLR102C, strain apc9, hits give low values 1 | S. cerevisiae deletion strains, locus YLR113W, strain HOG1, hits give low values 0.982 | S. cerevisiae deletion strains, locus YLR221C, strain rsa3, hits give low values 1.04 | S. cerevisiae deletion strains, locus YLR258W, strain gsy2, hits give low values 1.02 | S. cerevisiae deletion strains, locus YLR262C, strain YPT6 (second series), hits give low values 1.04 | S. cerevisiae deletion strains, locus YLR262C, strain YPT6, hits give low values 1.04 | S. cerevisiae deletion strains, locus YLR268W, strain sec22, hits give low values 1.03 | S. cerevisiae deletion strains, locus YLR320W, strain mms22, hits give low values 1.03 | S. cerevisiae deletion strains, locus YLR330W, strain CHS5, hits give low values 1.01 | S. cerevisiae deletion strains, locus YLR342W, strain FKS1 (second series), hits give low values 1.03 | S. cerevisiae deletion strains, locus YLR342W, strain FKS1, hits give low values 1.02 | S. cerevisiae deletion strains, locus YLR357W, strain rsc2, hits give low values 1.04 | S. cerevisiae deletion strains, locus YLR370C, strain arc18, hits give low values 1.02 | S. cerevisiae deletion strains, locus YLR371W, strain rom2, hits give low values 1.01 | S. cerevisiae deletion strains, locus YLR384C, strain iki3, hits give low values 1.03 | S. cerevisiae deletion strains, locus YLR418C, strain cdc73, hits give low values 0.98 | S. cerevisiae deletion strains, locus YML016C, strain PPZ1, hits give low values 1.01 | S. cerevisiae deletion strains, locus YML032C, strain rad52, hits give low values 1 | S. cerevisiae deletion strains, locus YML120C, strain ndi1, hits give low values 1.01 | S. cerevisiae deletion strains, locus YML124C, strain tub3, hits give low values 0.986 | S. cerevisiae deletion strains, locus YMR058W, strain fet3, hits give low values 1.02 | S. cerevisiae deletion strains, locus YMR078C, strain ctf18, hits give low values 0.997 | S. cerevisiae deletion strains, locus YMR125W, strain sto1, hits give low values 1.03 | S. cerevisiae deletion strains, locus YMR129W, hits give low values 1.02 | S. cerevisiae deletion strains, locus YMR205C, strain PFK2, hits give low values 1.05 | S. cerevisiae deletion strains, locus YMR223W, strain ubp8, hits give low values 0.985 | S. cerevisiae deletion strains, locus YMR231W, strain pep5, hits give low values 1.02 | S. cerevisiae deletion strains, locus YMR263W, strain SAP30, hits give low values 1.01 | S. cerevisiae deletion strains, locus YMR307W, strain GAS1, hits give low values 1 | S. cerevisiae deletion strains, locus YNL067W, strain RPL9B, hits give low values 1 | S. cerevisiae deletion strains, locus YNL071W, strain lat1, hits give low values 1.03 | S. cerevisiae deletion strains, locus YNL128W, strain TEP1, hits give low values 1.02 | S. cerevisiae deletion strains, locus YNL153C, strain GIM3, hits give low values 1.06 | S. cerevisiae deletion strains, locus YNL175C, strain NOP13, hits give low values 0.995 | S. cerevisiae deletion strains, locus YNL183C, strain NPR1, hits give low values 0.953 | S. cerevisiae deletion strains, locus YNL197C, strain WHI3, hits give low values 1 | S. cerevisiae deletion strains, locus YNL209W, strain ssb2, hits give low values 1.02 | S. cerevisiae deletion strains, locus YNL224C, strain SQS1, hits give low values 1 | S. cerevisiae deletion strains, locus YNL233W, strain BNI4, hits give low values 1.01 | S. cerevisiae deletion strains, locus YNL248C, strain rpa49, hits give low values 1.02 | S. cerevisiae deletion strains, locus YNL250W, strain rad50, hits give low values 0.998 | S. cerevisiae deletion strains, locus YNL271C, strain bni1, hits give low values 0.998 | S. cerevisiae deletion strains, locus YNL298W, strain CLA4, hits give low values 1.02 | S. cerevisiae deletion strains, locus YNL307C, strain MCK1, hits give low values 0.995 | S. cerevisiae deletion strains, locus YNL322C, strain KRE1 (second series), hits give low values 1.03 | S. cerevisiae deletion strains, locus YNL322C, strain KRE1, hits give low values 1.01 | S. cerevisiae deletion strains, locus YNR049C, strain mso1, hits give low values 1.02 | S. cerevisiae deletion strains, locus YNR052C, strain pop2, hits give low values 1.01 | S. cerevisiae deletion strains, locus YOL006C, strain TOP1, hits give low values 0.988 | S. cerevisiae deletion strains, locus YOL012C, strain htz1 0.923 | S. cerevisiae deletion strains, locus YOL147C, strain pex11, hits give low values 0.989 | S. cerevisiae deletion strains, locus YOR001W, strain rrp6, hits give low values 1.02 | S. cerevisiae deletion strains, locus YOR061W, strain CKA2, hits give low values 1.01 | S. cerevisiae deletion strains, locus YOR069W, strain VPS5, hits give low values 1.01 | S. cerevisiae deletion strains, locus YOR070C, strain gyp1, hits give low values 1.02 | S. cerevisiae deletion strains, locus YOR080W, strain dia2, hits give low values 1.04 | S. cerevisiae deletion strains, locus YOR083W, strain WHI5 (second series), hits give low values 1.02 | S. cerevisiae deletion strains, locus YOR083W, strain WHI5, hits give low values 1.03 | S. cerevisiae deletion strains, locus YOR106W, strain vam3, hits give low values 1.03 | S. cerevisiae deletion strains, locus YOR136W, strain idh2, hits give low values 0.994 | S. cerevisiae deletion strains, locus YOR144C, strain elg1, hits give low values 0.993 | S. cerevisiae deletion strains, locus YOR184W, strain ser1, hits give low values 0.99 | S. cerevisiae deletion strains, locus YOR231W, strain MKK1, hits give low values 0.978 | S. cerevisiae deletion strains, locus YOR265W, strain rbl2, hits give low values 1.02 | S. cerevisiae deletion strains, locus YOR270C, strain vph1, hits give low values 1.07 | S. cerevisiae deletion strains, locus YOR290C, strain snf2, hits give low values 1.04 | S. cerevisiae deletion strains, locus YOR316C, strain cot1, hits give low values 1 | S. cerevisiae deletion strains, locus YPL051W, strain arl3, hits give low values 1.03 | S. cerevisiae deletion strains, locus YPL055C, strain LGE1, hits give low values 0.995 | S. cerevisiae deletion strains, locus YPL078C, strain atp4, hits give low values 1.01 | S. cerevisiae deletion strains, locus YPL106C, strain sse1, hits give low values 1.06 | S. cerevisiae deletion strains, locus YPL240C, strain hsp82, hits give low values 1.01 | S. cerevisiae deletion strains, locus YPL241C, strain CIN2, hits give low values 1.01 | S. cerevisiae deletion strains, locus YPL256C, strain CLN2, hits give low values 0.959 | S. cerevisiae deletion strains, locus YPR119W, strain clb2, hits give low values 1.01 | S. cerevisiae deletion strains, locus YPR141C, strain kar3, hits give low values 0.981 | S. cerevisiae deletion strains, locus YPR163C, strain tif3, hits give low values 1 | S. cerevisiae deletion strains, locus YPR167C, strain met16, hits give low values 1 | S. cerevisiae deletion strains, strain wtn01, hits give low values 0.996 | S. cerevisiae strains, strain wild type, hits give low values 1.02
